Laboratory results as given in PubChem BioAssay (Tox21).
Values joined by “and” are separate entries in the source; they are usually repeats but may differ in a detail not shown here. Equal entries are not always repeated. Records with an inconclusive call do not appear. Entries that show only a call come without a potency. The source holds several records for some structures; these can differ, active in one and inactive in another. Active and inactive are the calls of the source. Unless noted, the call rests on the fitted dose curve; in most records, active means well fitted curve in the direction sought with a large enough effect in the repeat runs; inconclusive means weak or mixed curves; inactive means no such curve, though single readings can be large; an effect the other way counts as inactive or inconclusive.

Tests used:
[1] = qHTS assay to identify aromatase inhibitors - cell viability counter screen (AID 743084);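 further: cells stimulated with testosterone during compound exposure; nearly all actives have a fitted effect of over 55% in size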; further: potency means the concentration at half of the fitted maximal effect
[2] = molecular target: Aryl hydrocarbon receptor (Homo sapiens) (UniProt P35869); assay: qHTS assay to identify small molecule that activate the aryl hydrocarbon receptor (AhR) signaling pathway (AID 743085); further: nearly all actives have a fitted effect of over 15% in size; further: potency means the concentration at half of the fitted maximal effect;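 on activation: HG2L7.5c1 human HepG2 liver cells with stably integrated DRE-driven firefly reporter; series mostly up to about 70 µM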
Procedure, shortened: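 24 h compound exposure, 37C, HepG2-derived HG2L7.5c1 cells with DRE-responsive luciferase. Readouts: fluorescence viability, then luminescence at room temperature after 30 min.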

[3] = qHTS assay to identify small molecule that activate the aryl hydrocarbon receptor (AhR) signaling pathway - cell viability counter screen (AID 743086);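 further: HepG2 liver cells carrying the AhR DRE luciferase reporter; series mostly up to about 70 µM; nearly all actives have a fitted effect of over 45% in size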
Procedure, shortened: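 Cytotoxicity counter screen: CellTiter-Fluor signal (30 min, 37 C) in 4000 HepG2 cells/well carrying the DRE-luciferase reporter, following 24 h compound exposure at 37 C.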

[4] = molecular target: Peroxisome proliferator-activated receptor gamma (Homo sapiens) (UniProt P37231); assay: qHTS assay to identify small molecule agonists of the peroxisome proliferator-activated receptor gamma (PPARg) signaling pathway (AID 743094; active means well fitted activation curve with a large enough effect in the signal ratio in the repeat runs, not every such curve was filed as active; the % refers to the signal ratio)
Procedure, shortened: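 Reporter activation was scored by fluorescence of cleaved LiveBLAzer B/G substrate (1 h, room temperature) in PPARg-bla HEK293H cells previously treated 17 h at 37C with DMSO-dissolved compounds.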

[5] = molecular target: Peroxisome proliferator-activated receptor gamma (Homo sapiens) (UniProt P37231); assay: qHTS assay to identify small molecule antagonists of the peroxisome proliferator-activated receptor gamma (PPARg) signaling pathway (AID 743191; calls by dose curve; further: series mostly up to about 63 µM; nearly all actives have a fitted effect of over 30% in size)
Procedure, shortened: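 Beta-lactamase reporter under UAS control in HEK293H PPARg-bla cells; compound treatment 17 h at 37C. Read-out: fluorescence intensity after 1 h room-temperature incubation with LiveBLAzer B/G FRET substrate.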

[6] = qHTS assay to identify small molecule antagonists of the peroxisome proliferator-activated receptor gamma (PPARg) signaling pathway - cell viability counter screen (AID 743194); further: nearly all actives have a fitted effect of over 55% in size
Procedure, shortened: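 Viability was measured as CellTiter-Glo luminescence in GeneBLAzer PPARg UAS-bla HEK293H cells. These cells had been exposed 17 h at 37 C to compounds together with rosiglitazone at 50 nM final, with the beta-lactamase readout taken in the same wells.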

[7] = qHTS assay for small molecule agonists of the antioxidant response element (ARE) signaling pathway (AID 743202; active means well fitted activation curve with a large enough effect in the signal ratio in the repeat runs, not every such curve was filed as active; the % refers to the signal ratio; further: potency means the concentration at half of the fitted maximal effect)
Procedure, shortened: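 Beta-lactamase reporter activity, read as fluorescence intensity, reflects ARE/Nrf2 pathway induction in HepG2 cells after 16 h compound exposure at 37 C; substrate loading was 2 h at room temperature.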

[8] = qHTS assay for small molecule agonists of the antioxidant response element (ARE) signaling pathway - cell viability counter screen (AID 743203; calls by dose curve; further: nearly all actives have a fitted effect of over 55% in size; further: potency means the concentration at half of the fitted maximal effect)
Procedure, shortened: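 Viability counter screen: stably transfected ARE-bla HepG2 line, 16 hrs compound exposure at 37C/5% CO2, ATP-based CellTiter-Glo luminescence measured in the reporter wells.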

[9] = qHTS assay for small molecule activators of the heat shock response signaling pathway - cell viability counter screen (AID 743209); further: nearly all actives have a fitted effect of over 50% in size
Procedure, shortened: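 Viability of HSE-bla HeLa cells is measured with CellTiter-Glo in the wells already used for the reporter read. Compound exposure lasts 5 h at 37 C, and luminescence is read after 30 min at room temperature.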

[10] = qHTS assay for small molecule activators of the heat shock response signaling pathway (AID 743210; active means well fitted activation curve with a large enough effect in the signal ratio in the repeat runs, with a control signal flat, not every such curve was filed as active; the % refers to the signal ratio;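 further: HeLa cells with beta-lactamase reporter driven by heat shock elements; series mostly up to about 63 µM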)
Procedure, shortened: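 Fluorescence from a cleaved B/G FRET substrate (2.5 h, room temp) reports HSE-driven beta-lactamase in HeLa cells treated 5 h at 37 C with DMSO-dissolved compounds.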

[11] = qHTS assay to identify small molecule agonists of the peroxisome proliferator-activated receptor delta (PPARd) signaling pathway - cell viability counter screen (AID 743211); further: nearly all actives have a fitted effect of over 55% in size
Procedure, shortened: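 Luminescent ATP viability assay (CellTiter-Glo, 30 min RT) in UAS-bla HEK293H cells carrying the PPAR delta reporter construct, 3000 cells/well, after a 17 h compound treatment at 37 C.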

[12] = molecular target: Peroxisome proliferator-activated receptor delta (Homo sapiens) (UniProt Q03181); assay: qHTS assay to identify small molecule agonists of the peroxisome proliferator-activated receptor delta (PPARd) signaling pathway (AID 743212; calls by dose curve;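 further: HEK293H cells with PPARd UAS beta-lactamase reporter GeneBLAzer system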)
Procedure, shortened: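 Steps: seed PPARd-bla HEK293H cells; incubate 5 h, 37 C, 5% CO2; add compounds in DMSO; incubate, 37 C; add LiveBLAzer B/G FRET substrate; hold 2 h at room temperature; measure fluorescence.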

[13] = qHTS assay to identify small molecule antagonists of the peroxisome proliferator-activated receptor delta (PPARd) signaling pathway - cell viability counter screen (AID 743213); further: nearly all actives have a fitted effect of over 50% in size; further: potency means the concentration at half of the fitted maximal effect
Procedure, shortened: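 Same-well viability: cells pre-incubated 5 h, dosed with compound plus 300 nM L165041, kept 17 h at 37 C, FRET substrate 2 h RT, then CellTiter-Glo 30 min RT and luminescence.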

[14] = molecular target: Peroxisome proliferator-activated receptor delta (Homo sapiens) (UniProt Q03181); assay: qHTS assay to identify small molecule antagonists of the peroxisome proliferator-activated receptor delta (PPARd) signaling pathway (AID 743215; active means well fitted inhibition curve with a large enough effect in the signal ratio in the repeat runs, not every such curve was filed as active; the % refers to the signal ratio;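 further: cells stimulated with agonist L165041 at 300 nM final during compound exposure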; further: potency means the concentration at half of the fitted maximal effect)
Procedure, shortened: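 Plated HEK293H PPARd-bla cells rested 5 h at 37 C and 5% CO2. Compound, then agonist L165041 at 300 nM final, was added; 17 h at 37 C followed. Substrate loading, 2 h room temperature, fluorescence measured.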

[15] = qHTS assay to identify small molecule agonists of the farnesoid-X-receptor (FXR) signaling pathway - cell viability counter screen (AID 743218); further: nearly all actives have a fitted effect of over 45% in size; further: potency means the concentration at half of the fitted maximal effect
Procedure, shortened: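 Viability of FXR-bla HEK 293T cells is measured by ATP-based CellTiter-Glo luminescence following 16 h compound treatment at 37 C and a prior 2 h room-temperature beta-lactamase substrate step.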

[16] = qHTS assay to identify small molecule antagonists of the farnesoid-X-receptor (FXR) signaling pathway - cell viability counter screen (AID 743221; active means well fitted cell-killing curve with a large enough effect in the repeat runs, not every such curve was filed as active; further: nearly all actives have a fitted effect of over 50% in size)
Procedure, shortened: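 In GeneBLAzer FXR-UAS-bla HEK 293T cells stimulated with 50 uM chenodeoxycholic acid (final), compounds acted for 16 h at 37 C. Viability was assessed afterwards by CellTiter-Glo luminescence.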

[17] = molecular target: Bile acid receptor (Homo sapiens) (UniProt Q96RI1); assay: qHTS assay to identify small molecule antagonists of the farnesoid-X-receptor (FXR) signaling pathway (AID 743217; active means well fitted inhibition curve with a large enough effect in the signal ratio in the repeat runs, not every such curve was filed as active; the % refers to the signal ratio)
Procedure, shortened: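 Screen of the Tox21 10K library in quantitative HTS format using FXR-UAS-bla HEK 293T reporter cells. Agonist chenodeoxycholic acid, 50 uM final, added with compounds; 16 h incubation at 37 °C; beta-lactamase FRET fluorescence measured.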

[18] = molecular target: Vitamin D3 receptor (Homo sapiens) (UniProt P11473); assay: qHTS assay to identify small molecule agonists of the vitamin D receptor (VDR) signaling pathway (AID 743222; calls by dose curve)
Procedure, shortened: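 Fluorescence from cleaved LiveBLAzer B/G FRET substrate served as readout. VDR-bla cells had been treated 16 h at 37C with test compounds in DMSO, following a 4 h settling period, and substrate was loaded for 2 h at RT.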

[19] = molecular target: Vitamin D3 receptor (Homo sapiens) (UniProt P11473); assay: qHTS assay to identify small molecule antagonists of the vitamin D receptor (VDR) signaling pathway (AID 743223; active means well fitted inhibition curve with a large enough effect in the signal ratio in the repeat runs, not every such curve was filed as active; the % refers to the signal ratio)
Procedure, shortened: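 Agonist 1alpha,25-dihydroxyvitamin D3 (3 nM in well) was added with each compound to VDR-bla cells preincubated 4 h. Cells stood 16 h at 37C, then FRET substrate 2 h at room temperature; fluorescence intensity recorded.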

[20] = molecular target: Bile acid receptor (Homo sapiens) (UniProt Q96RI1); assay: qHTS assay to identify small molecule agonists of the farnesoid-X-receptor (FXR) signaling pathway (AID 743220; active means well fitted activation curve with a large enough effect in the signal ratio in the repeat runs, not every such curve was filed as active; the % refers to the signal ratio)
Procedure, shortened: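 FXR-UAS-bla HEK 293T cells carrying a UAS-driven beta-lactamase reporter were plated for 5 h at 37C/5% CO2, then exposed to DMSO-dissolved Tox21 10K compounds for 16 h at 37C. A LiveBLAzer B/G FRET substrate was loaded for 2 h at room temperature before fluorescence reading.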

Sequence of Vitamin D3 receptor (Homo sapiens) (P11473 whole entry, looked up): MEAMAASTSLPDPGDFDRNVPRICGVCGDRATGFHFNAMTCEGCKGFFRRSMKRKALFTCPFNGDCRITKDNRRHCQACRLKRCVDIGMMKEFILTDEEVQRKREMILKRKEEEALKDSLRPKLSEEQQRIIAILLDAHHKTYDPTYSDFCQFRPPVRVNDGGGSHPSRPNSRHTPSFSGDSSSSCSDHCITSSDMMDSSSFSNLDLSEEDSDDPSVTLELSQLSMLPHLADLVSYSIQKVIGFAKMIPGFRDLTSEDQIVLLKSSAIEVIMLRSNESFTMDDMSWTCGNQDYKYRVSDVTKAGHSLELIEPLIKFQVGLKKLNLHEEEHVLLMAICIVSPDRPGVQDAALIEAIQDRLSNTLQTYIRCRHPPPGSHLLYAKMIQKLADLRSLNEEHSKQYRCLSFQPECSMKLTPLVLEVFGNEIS
Sequence of Peroxisome proliferator-activated receptor gamma (Homo sapiens) (P37231 whole entry, looked up): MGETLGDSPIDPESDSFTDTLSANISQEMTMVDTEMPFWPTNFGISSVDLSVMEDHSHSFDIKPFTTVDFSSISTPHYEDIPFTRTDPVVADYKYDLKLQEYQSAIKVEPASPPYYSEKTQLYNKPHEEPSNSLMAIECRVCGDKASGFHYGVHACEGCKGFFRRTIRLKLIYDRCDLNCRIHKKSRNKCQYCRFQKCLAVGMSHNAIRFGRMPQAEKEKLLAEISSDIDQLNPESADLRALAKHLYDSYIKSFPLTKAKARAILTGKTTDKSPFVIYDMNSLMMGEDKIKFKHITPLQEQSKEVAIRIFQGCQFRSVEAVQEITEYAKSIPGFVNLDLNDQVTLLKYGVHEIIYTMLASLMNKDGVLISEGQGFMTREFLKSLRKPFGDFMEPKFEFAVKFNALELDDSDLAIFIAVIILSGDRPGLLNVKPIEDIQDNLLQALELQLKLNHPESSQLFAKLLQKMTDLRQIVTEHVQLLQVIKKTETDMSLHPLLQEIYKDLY
Sequence of Bile acid receptor (Homo sapiens) (Q96RI1 whole entry, looked up): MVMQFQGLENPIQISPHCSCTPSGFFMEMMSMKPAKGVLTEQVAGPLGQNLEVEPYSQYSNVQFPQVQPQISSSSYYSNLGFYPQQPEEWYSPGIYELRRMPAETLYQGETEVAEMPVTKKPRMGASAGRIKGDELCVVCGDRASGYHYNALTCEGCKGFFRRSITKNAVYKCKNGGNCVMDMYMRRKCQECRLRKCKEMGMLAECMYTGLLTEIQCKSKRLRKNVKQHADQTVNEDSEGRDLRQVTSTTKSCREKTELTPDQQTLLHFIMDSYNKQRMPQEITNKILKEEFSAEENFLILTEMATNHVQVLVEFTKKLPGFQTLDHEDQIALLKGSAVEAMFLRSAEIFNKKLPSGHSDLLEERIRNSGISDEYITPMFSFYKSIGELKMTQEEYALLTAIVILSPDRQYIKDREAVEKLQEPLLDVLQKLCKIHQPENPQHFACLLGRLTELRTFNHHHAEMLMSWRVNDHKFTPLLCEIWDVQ
Sequence of Peroxisome proliferator-activated receptor delta (Homo sapiens) (Q03181 whole entry, looked up): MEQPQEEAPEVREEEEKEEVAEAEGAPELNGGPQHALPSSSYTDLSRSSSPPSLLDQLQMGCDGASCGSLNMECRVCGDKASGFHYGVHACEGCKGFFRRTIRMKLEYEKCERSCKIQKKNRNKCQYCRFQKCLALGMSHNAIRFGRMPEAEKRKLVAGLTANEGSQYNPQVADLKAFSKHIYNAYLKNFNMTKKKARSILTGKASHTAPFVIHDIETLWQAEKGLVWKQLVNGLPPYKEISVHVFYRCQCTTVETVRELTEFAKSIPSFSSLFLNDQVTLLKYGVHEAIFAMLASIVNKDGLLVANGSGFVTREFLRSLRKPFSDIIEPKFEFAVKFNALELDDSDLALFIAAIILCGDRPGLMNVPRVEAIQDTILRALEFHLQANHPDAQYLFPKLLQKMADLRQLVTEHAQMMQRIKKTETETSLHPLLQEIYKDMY
Sequence of Aryl hydrocarbon receptor (Homo sapiens) (P35869 whole entry, looked up): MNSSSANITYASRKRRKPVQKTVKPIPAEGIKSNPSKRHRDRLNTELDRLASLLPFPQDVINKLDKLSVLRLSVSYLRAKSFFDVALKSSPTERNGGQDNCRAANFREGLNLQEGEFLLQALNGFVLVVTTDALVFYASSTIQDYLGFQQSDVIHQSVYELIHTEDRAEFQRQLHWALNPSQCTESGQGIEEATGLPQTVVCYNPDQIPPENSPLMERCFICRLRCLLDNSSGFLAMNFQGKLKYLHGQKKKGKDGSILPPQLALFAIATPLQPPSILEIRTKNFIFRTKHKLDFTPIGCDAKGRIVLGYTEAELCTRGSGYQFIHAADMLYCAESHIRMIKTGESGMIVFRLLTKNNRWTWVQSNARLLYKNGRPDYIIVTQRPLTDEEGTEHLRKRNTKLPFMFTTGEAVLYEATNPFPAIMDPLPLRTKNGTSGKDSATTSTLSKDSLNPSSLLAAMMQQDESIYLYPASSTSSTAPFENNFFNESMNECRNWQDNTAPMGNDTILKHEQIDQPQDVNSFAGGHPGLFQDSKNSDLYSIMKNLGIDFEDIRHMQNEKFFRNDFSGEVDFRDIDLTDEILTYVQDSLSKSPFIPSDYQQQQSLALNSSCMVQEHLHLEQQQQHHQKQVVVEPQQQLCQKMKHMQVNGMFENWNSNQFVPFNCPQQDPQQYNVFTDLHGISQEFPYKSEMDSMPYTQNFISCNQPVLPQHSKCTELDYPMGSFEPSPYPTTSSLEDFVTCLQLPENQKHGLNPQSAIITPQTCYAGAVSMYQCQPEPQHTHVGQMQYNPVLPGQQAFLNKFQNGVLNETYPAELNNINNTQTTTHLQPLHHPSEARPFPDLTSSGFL

SMILES | Potency [1] | Potency [2] | Potency [3] | Potency [4] | Potency [5] | Potency [6] | Potency [7] | Potency [8] | Potency [9] | Potency [10] | Potency [11] | outcome [12] | Potency [13] | Potency [14] | Potency [15] | Potency [16] | Potency [17] | outcome [18] | outcome [19] | outcome [20]
O=[N+]([O-])c1ccc2c(c1)Cc1ccccc1-2 | inactive | inactive and 61.1 µM (active) | inactive | inactive | inactive | inactive | 61.1 µM (active) | inactive | inactive | inactive | inactive | inactive | inactive | inactive | inactive | inactive | – | – | – | –
O=C1c2cccc(O)c2C(=O)c2c(O)cccc21 | inactive | inactive | inactive | inactive | inactive | inactive | – | inactive | inactive | inactive | inactive | inactive | – | inactive | inactive | inactive | inactive | inactive | inactive | –
CCC(C)c1ccccc1O (stereo not drawn) | inactive | inactive | inactive | inactive | inactive | inactive | inactive | inactive | inactive | – | inactive | inactive | inactive | inactive | inactive | inactive | – | inactive | inactive | –
CC1=CCC(C(C)(C)O)CC1 (stereo not drawn) | inactive | inactive | inactive | inactive | inactive | – | inactive | inactive | inactive | – | inactive | inactive | inactive | – | inactive | inactive | inactive | inactive | inactive | inactive
COC(=O)c1ccccc1 | inactive | inactive | inactive | inactive | inactive | inactive | – | inactive | inactive | inactive | inactive | inactive | inactive | – | inactive | inactive | – | inactive | inactive | –
COC(=O)Nc1nc2ccc(S(=O)c3ccccc3)cc2[nH]1 (stereo not drawn) | inactive | 3.76 µM (active) and 3.06 µM (active) | inactive | inactive | inactive | inactive | – | inactive | inactive | inactive | – | – | inactive | – | inactive | inactive | – | inactive | – | –
Nc1ccc(S(=O)(=O)Nc2cnc3ccccc3n2)cc1 | inactive | inactive | – | inactive | inactive | inactive | – | inactive | inactive | inactive | inactive | – | inactive | – | inactive | inactive | – | inactive | inactive | –
c1ccc(Nc2ccccc2)cc1 | inactive | inactive | – | inactive | inactive | – | inactive | inactive | inactive | inactive | inactive | inactive | inactive | – | inactive | inactive | – | inactive | inactive | –
O=Cc1ccccc1O | inactive | inactive | – | inactive | inactive | inactive | inactive | inactive | inactive | – | inactive | inactive | inactive | – | inactive | inactive | – | inactive | inactive | –
CCCC(=O)O | inactive | inactive | inactive | inactive | – | – | inactive | inactive | inactive | inactive | inactive | inactive | inactive | – | inactive | inactive | – | inactive | inactive | –
c1ccc2c(c1)c1cccc3ccc4cccc2c4c31 | inactive | inactive | inactive | – | – | inactive | – | inactive | inactive | inactive | inactive | inactive | inactive | – | inactive | inactive | inactive | inactive | inactive | inactive
Nc1ncnc2nc[nH]c12 | inactive | inactive | inactive | inactive | – | inactive | inactive | – | inactive | – | inactive | inactive | inactive | inactive | inactive | inactive | inactive | inactive | inactive | inactive
O=C(/C=C/c1ccccc1)OCc1ccccc1 | inactive | inactive | inactive | inactive | – | inactive | – | inactive | inactive | inactive | inactive | inactive | inactive | – | inactive | inactive | – | – | – | –
O=C(O)c1ccccc1Nc1cccc(C(F)(F)F)c1 | inactive | inactive | inactive | inactive | – | inactive | – | inactive | inactive | inactive | inactive | – | inactive | – | inactive | inactive | – | – | inactive | –
O=C(Nc1ccc(Cl)cc1)Nc1ccc(Cl)c(Cl)c1 | 19.2 µM (active) and 30.6 µM (active) | 2.16 µM (active) and 2.73 µM (active) | inactive | inactive | – | – | – | 2.42 µM (active) and 2.73 µM (active) and 10.6 µM (active) | inactive | – | – | inactive | 19.4 µM (active) | 19.4 µM (active) | inactive and 2.66 µM (active) | – | – | – | – | inactive
CCCCCCCCCC(=O)OC | inactive | inactive | – | inactive | inactive | – | inactive | inactive | inactive | – | inactive | inactive | inactive | inactive | inactive | inactive | inactive | – | – | inactive
Cc1[nH]c(=O)c(C#N)cc1-c1ccncc1 | inactive | inactive | – | inactive | inactive | inactive | – | inactive | inactive | inactive | inactive | inactive | inactive | – | inactive | inactive | – | – | – | –
CC1=CC2C3CC(C=C3C)C2C1 (stereo not drawn) | inactive | inactive | – | inactive | inactive | inactive | inactive and 27.3 µM (active) | inactive | inactive | inactive | inactive | inactive | inactive | – | inactive | inactive | – | inactive | – | –
